Measurements taken from PubChem BioAssay (NCATS).
Results filed as inconclusive are left out. A call without a number means that no potency is given here. Calls of active or inactive are those of the source. Calls come from the whole dose curve; as a rule, active = well fitted curve in the direction sought with a large enough effect; inconclusive = small, poorly fitted or top-dose-only effect, or another doubt; inactive = no such curve, though single readings can be large; an effect the other way counts as inactive or inconclusive.

How the values were obtained:
[1] = target: Aldehyde dehydrogenase, mitochondrial (Homo sapiens) (UniProt P05091); experiment: qHTS for Inhibitors of the Aldehyde Dehydrogenase Family (ALDH2) Primary screen (AID 2061308); note: nearly all actives have a fitted effect of over 55% in size
[2] = target: Retinaldehyde dehydrogenase 3 (Homo sapiens) (UniProt P47895); experiment: qHTS for Inhibitors of the Aldehyde Dehydrogenase Family (ALDH1A3) Primary screen (AID 2061315)
[3] = target: Retinal dehydrogenase 2 (Homo sapiens) (UniProt O94788); experiment: qHTS for Inhibitors of the Aldehyde Dehydrogenase Family (ALDH1A2) Confirmation screens (AID 2061314); note: potency is the fitted concentration of half-maximal effect; nearly all actives have a fitted effect of over 65% in size
[4] = target: Aldehyde dehydrogenase 1A1 (Homo sapiens) (UniProt P00352); experiment: qHTS for Inhibitors of the Aldehyde Dehydrogenase Family (ALDH1A1) Confirmatory screens (AID 2061316); note: potency is the fitted concentration of half-maximal effect; nearly all actives have a fitted effect of over 65% in size

Compound | Potency [1] | Potency [2] | Potency [3] | Potency [4]
Cc1ccc(-c2cc(C(=O)Nc3ccc(-c4nn[nH]n4)cc3)c3ccccc3n2)cc1C | inactive | inactive | – | –
O=S(=O)(Nc1nccs1)c1ccc(Nc2nc(-c3ccc(F)cc3)cs2)cc1 | inactive | inactive | 14.2 µM (active) | 11.3 µM (active)
COc1ccc(N2C(=O)c3ccccc3S2(=O)=O)cc1 | inactive | inactive | – | –
O=[N+]([O-])c1ccc([S+](=O)([O-])N2CCN([S+](=O)([O-])c3ccc4c(c3)OCCO4)CC2)c([N+](=O)[O-])c1 | inactive | inactive | – | –
Cc1cn([C@H]2C[C@H](N[S+](=O)([O-])Cc3cccc(Cl)c3)[C@@H](CO)O2)c(=O)[nH]c1=O | inactive | inactive | – | –
Cc1ccc(OCCn2c(CCNC(=O)/C=C/c3ccccc3Br)nc3ccccc32)cc1 | inactive | inactive | – | –
FC(F)(F)c1ccccc1-c1nc(NCc2ccc(-c3ccc4c(c3)OCO4)cc2)c2ccccc2n1 | inactive | inactive | – | –
Cc1cc(-c2nnc3n2CCCCC3)c(C)n1-c1ccc([N+](=O)[O-])cc1 | inactive | inactive | 22.5 µM (active) | 10.1 µM (active)
Brc1cnc2nc(SCc3ccncc3)[nH]c2c1 | inactive | inactive | – | –
Cc1ccc(OCCn2c(CCNC(=O)NC3CCCCC3)nc3ccccc32)cc1 | inactive | inactive | – | –
COc1ccc(O[C@@H]2O[C@H](CO)[C@H](O)[C@H](O)[C@H]2O)cc1 | inactive | inactive | – | –
CC(C)(O)/C=C/C(=O)[C@](C)(O)[C@H]1[C@H](O)C[C@@]2(C)[C@@H]3CC=C4[C@@H](C[C@H](O[C@@H]5O[C@H](CO)[C@@H](O)[C@H](O)[C@H]5O)C(=O)C4(C)C)[C@]3(C)C(=O)C[C@]12C | inactive | inactive | – | –
